An excerpt weighted towards active compounds, which were near 4.1% of everything screened.
DAX1 inh-1 = NR0B1 (DAX1) inhibition; HEK293 Gal4-DAX1 luciferase reporter, luminescence; inhibition, % at 6.75 µM; hit rate 0.99% among 340,000;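 active = inhibition above the mean over all tested compounds plus 3 SD, cut at about 4.2% in these data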;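 also: 0% = DAX1-transfected cells with DMSO and 100% = empty-vector control cells with DMSO; inhibition shows as a rise in luminescence from relieved DAX1 repression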
Target sequence (P51843 207-470 limits assumed): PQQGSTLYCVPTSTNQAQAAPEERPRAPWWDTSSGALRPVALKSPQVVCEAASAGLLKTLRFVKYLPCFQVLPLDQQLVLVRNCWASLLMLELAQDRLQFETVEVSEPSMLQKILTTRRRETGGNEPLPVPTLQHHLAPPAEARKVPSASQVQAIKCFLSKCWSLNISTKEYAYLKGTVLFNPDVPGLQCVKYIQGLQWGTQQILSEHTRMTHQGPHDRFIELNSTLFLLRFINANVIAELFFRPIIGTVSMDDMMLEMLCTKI
hcDAF12 agonist = H. contortus DAF-12 activation, primary screen | HEK293 hcDAF-12 lit1-tk-luc reporter, luminescence; 0% DMSO, 100% Δ7-dafachronic acid | activation, % at 6.8 µM | hit rate 1.4% among 370,000;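 active = activation above the mean of all tested compounds plus 3 SD, cut at about 5.5% in these data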;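 also: 100% = response to 3 µM Δ7-dafachronic acid high control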
hgDAF12 agonist = activates the H. glycines DAF-12 receptor ligand-binding domain | HEK293 GAL4-hgDAF12 UAS-luciferase reporter, agonist luminescence; normalized to butyrate control | activation, % at 6.8 µM | hit rate 1.8% among 370,000 | AID 687014;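 active = activation above a cutoff set at the mean of all screened compounds plus 3 SD, cut at about 10% in these data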;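 also: 0% = DMSO wells and 100% = sodium butyrate wells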
DAX1 inh-2 = inhibitors of DAX1 repression of SF-1 activated StAR promoter; HEK293T StAR-luciferase reporter, SF-1/DAX-1 repression relief; hit rate 1.1% among 370,000; inhibition, % at 6.8 µM;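 active = inhibition above the mean over all tested compounds plus 3 SD, cut at about 3.6% in these data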;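 also: 0% = DAX-1 cells with DMSO and 100% = cells lacking DAX-1 with DMSO; higher inhibition means more luminescence from relief of DAX-1 repression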
ssDAF12 agonist = activators of S. stercoralis DAF-12 nuclear receptor. HEK293 ssDAF-12/GRIP1 lit1-tk-luc reporter, luminescence; % of 3 µM dafachronic acid response. activation, % at 6.8 µM. hit rate 1% among 370,000. AID 652126;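 active = activation above the mean over all tested compounds plus 3 SD, cut at about 0.9% in these data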;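 also: 0% = DMSO-only wells and 100% = 3 µM delta7-dafachronic acid wells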
An asterisk follows results filed as active; / = not tested or not shown; ! = not active in a repeat.

SMILES	DAX1 inh-1	hcDAF12 agonist	hgDAF12 agonist	DAX1 inh-2	ssDAF12 agonist
CC1(C)CC(=O)C(N=Nc2cccc([N+](=O)[O-])c2)=C(O)C1	6.1*	1	0	0	0
CCOC(=O)C(CCCCCCC(NC(C)=O)(C(=O)OCC)C(=O)OCC)(NC(C)=O)C(=O)OCC	4.7*	0	0	0	-1
Fc1ccc(-c2nc3c4ccccc4ccn3c2Cc2cccc(F)c2)cc1	/	5.6*	7	0	0
Cc1cc(NC(=O)CSCC(=O)Nc2nc3ccccc3[nH]2)no1	1	5.8*	3	3	1
CCOC(=O)c1csc(NC(=O)C2CCCN(S(=O)(=O)c3cccs3)C2)n1 (centres undefined)	/	-4	1	-1	-2
N/C(=N\OC(=O)COc1cc(Cl)c(Cl)cc1Cl)c1ccncc1	/	1	2	0	-1
COCCCNC(=O)C[C@@H]1C[C@@]2(C(=O)OC)CCCCC=C2N(Cc2ccc3c(c2)OCO3)C1=O	/	-1	0	2	-1
NC(=O)Nc1cccc2ccccc12	1	3	-1	1	1.7*
Cc1nn(-c2ccccc2)c(N)c1C1(O)C(=O)N(C)c2ccccc21 (centres undefined)	-1	1	0	0	-1
S=C(NCc1cccc(Cl)c1)OC1CCC12CCC(c1ccccc1)CC2 (centres undefined)	/	0	3	0	-1
Cn1c(C(=O)N[C@@H](C(=O)O)c2ccccc2)cc2cc(Cl)ccc21	0	5.9*	2	0	1
O=C(Nc1nnc([C@@H]2C[C@H](O)[C@@H](CO)O2)s1)c1cccc(OC(F)(F)F)c1	/	-2	1	1	-2
O=c1[nH]nc(Cc2ccc3ccccc3n2)c2ccccc12	1	6.5*	4	1	1.0*
O=C(Nc1ccc(F)cc1)OCc1cn(Cc2cccc(Cl)c2)nn1	/	-2	-1	0	-1
C/C(=N\NC(=O)c1ccccc1N)c1ccc(NC(=O)Cc2ccccc2)cc1	6.9*	3	8	2	1
O=C(CCc1c[nH]c2ccccc12)Nc1ccc(Oc2cccnc2)cc1	/	-1	0	0	-1
CC(C)c1cc(CN2C(C)COCC2C)cc(C(C)C)c1O (centres undefined)	-2	0	1	-1	-1
O=C(NC(=S)NCc1cccnc1)c1cc2ccccc2o1	0	0	4	-1	-1
Nn1c(SCc2cccc(F)c2)nnc1-c1cccnc1	5.7*	-1	2	0	1.1*
Cc1ccc(C=Nc2ccccc2C(N)=O)cc1	1	5.9*	12*	0	0
COc1cccc(CNS(=O)(=O)c2cc(Br)ccc2Br)c1	3	-2	1	-1	-1
Cc1ccc(NC(=O)Nc2ccccc2CC[N+](=O)[O-])cc1	/	5.8*	6	0	0
COP(=O)(O)C[C@@H]1CCc2cc(C)cc([C@H](CC(C)C)NC(=O)OCc3ccccc3)c2O1	/	5	-1	-1	-1
CCOC(=O)[C@]12CCCC3=C1N(CCC3)C(=O)[C@@H](CC(=O)N1CCCC1)C2	/	-2	-3	0	-1
CCc1ccc(Nc2nnc(SCC(=O)NCCN3C(=O)CSC3=O)s2)cc1	-1	2	12*	1	0
SMILES	DAX1 inh-1	hcDAF12 agonist	hgDAF12 agonist	DAX1 inh-2	ssDAF12 agonist
CCC(=O)N/C(N)=N/c1nc2ccccc2o1	5.4*	2	7	2	-1
COc1cc(C2C(C#N)=C(N)Oc3cc4c(cc32)OCO4)cc(OC)c1OC (centres undefined)	1	0	-1	4.4*	-1
Cc1ccc2c(c1)C1CS(=O)(=O)N(CCc3ccccc3)C(=O)N1C2 (centres undefined)	/	-3	6	3	-1
CCCCNc1c(-c2ccc(-c3cccc(Cl)c3)cc2)nc2ccccn12	1	1	11*!	2	0
FC(F)(F)c1ccccc1Cn1ccc2ccc(-c3ccc4ccn(Cc5ccccc5C(F)(F)F)c4c3)cc21	/	1	-2	-1	-1
COc1ccccc1/C=C/C(=O)OCC(=O)N1CCCCC1	1	1	4	0	-1
CCCCOCCCNC(=O)C[C@H]1C[C@@]2(C(=O)OC)C(=C[C@H](C(C)(C)C)O[C@@H]2C)N(Cc2ccc(Cl)cc2Cl)C1=O	/	-3	-1	0	-1

From PubChem BioAssay
